In PubChem BioAssay (NCATS):
Records with an inconclusive call do not appear. The source made the active and inactive calls. Calls follow the shape of the dose curve; as a rule, active = well fitted cell-killing curve with a large enough effect; inconclusive = small, poorly fitted or top-dose-only effect; inactive = flat fitted curve, though single readings scatter.

experiment: Cell Viability - LYMP2-026 (AID 989); settings: LYMP2-026 lymphoblastoid cell viability, qHTS; series mostly up to 92.2 µM; activity change, negative = cytotoxic: at the top concentration; also: nearly all actives have a fitted effect of over 50% in size
From the text: NIH Chemical Genomics Center [NCGC]
NIH Molecular Libraries Screening Centers Network [MLSCN]
National Institutes of Environmental Health Sciences [NIEHS]
National Toxicology Program [NTP]
We have developed a 1536-well cell-based assay for quantitative high throughput screening (qHTS) against a number of cell lines to determine in vitro cytotoxicity of small molecules. This particular assay uses a human lymphoblastoid cell line (LYMP2-026) purchased from Coriell Institute for Medical Research.
NCGC Assay Protocol Summary:
The CellTiter-Glo luminescent cell viability assay (Promega) is a homogeneous method to measure the number of viable cells in culture. The end point readout of this assay is based on quantitation of intracellular ATP, an indicator of metabolic activity, using the luciferase reaction. Luciferase catalyzes the oxidation of beetle Luciferin to oxyluciferin and light in the presence of ATP. The luminescent signal is proportional to amount of ATP present.
Using the CellTiter-Glo luminescent cell viability assay, the amount of cellular ATP was measured in the lymphoblastoid cell line with complete culture medium following compound treatment for 24 hours. The assay was performed in opaque white Kalypsys 1536-well plates. In the screen, tetraoctylammonium bromide was used as positive control. Library compounds were measured for their ability to cause acute toxicity in the cell line, as reflected by a decrease in intracellular ATP levels, in a concentration-dependent manner. […] AC50 values were determined from concentration-response data modeled with the standard Hill equation.
qHTS protocol for CellTiter Glo lymphoblastoid cellular assay
[Step] [Parameter] [Value] [Description]
1. Reagent; 5 uL; 2500 lymphoblastoid cells/well
2. Time; 5 hr; 37 C incubation
4. Controls; 23 nL; Tetraoctylammonium bromide 6.4pM to 92 uM
5. Time; 24 hr; 37 C incubation
6. Reagent; 5 uL; CellTiter Glo reagent
7. Time; 30 min; Room Temperature
8. Detection; Luminescence; Viewlux plate reader
Keywords: cell viability, cytotoxicity, lymphoblastoid cell line, luminescence, NTPHTS, NTPHTS_NCGC, NIEHS, DSSTox, MLSMR, MLSCN, NIH Roadmap, qHTS, NCGC
% is scaled to controls: 0 for no effect and ±100 for the full control effect; potency is read from the fitted curve at half-maximal effect.

Row | Structure (SMILES) | activity change, negative = cytotoxic | Potency
1 | OCCCBr | -13.3% (inactive) | 
2 | Nc1ccc(Cl)cc1 | -7.35% (inactive) | 
3 | CC(C)(O)C(=O)Nc1ccc([N+](=O)[O-])c(C(F)(F)F)c1 | -3.69% (inactive) | 
4 | CC(=O)[O][Hg][c]1ccccc1 |  | 1.26 µM (active)
5 | CCOP(=O)(NC(C)C)Oc1ccc(SC)c(C)c1 (stereo unspecified) | -3.73% (inactive) | 
6 | O=[N+]([O-])c1c(Cl)c(Cl)cc(Cl)c1Cl | -1.22% (inactive) | 
7 | COC(C)(C)CCCC(C)C/C=C/C(C)=C/C(=O)OC(C)C (stereo unspecified) | 4.99% (inactive) | 
8 | c1cc2ccc3cccc4ccc(c1)c2c34 | -2.25% (inactive) | 
9 | CN(C)[C@@H]1C(=O)C(C(N)=O)=C(O)[C@@]2(O)C(=O)C3=C(O)c4c(O)cccc4[C@@](C)(O)[C@H]3[C@H](O)[C@@H]12 | -19.9% (inactive) | 
10 | Nc1ccc(Cl)cc1N | 0.999% (inactive) | 
11 | CCCCCCCCc1ccc(O)cc1 | 1.36% (inactive) | 
12 | O=S(=O)(c1ccc(Cl)cc1)c1ccc(Cl)cc1 |  | inactive
13 | CN(C)NC(=O)CCC(=O)O | -0.963% (inactive) | 
14 | O=[N+]([O-])c1c2ccccc2cc2ccccc12 | 0.307% (inactive) | 
15 | Nc1ccc(Sc2ccc(N)cc2)cc1 | -9.64% (inactive) | 
16 | O=C(O)C(Cl)Cl | -7.08% (inactive) | 
17 | CCCCC(CC)COC(=O)c1ccccc1C(=O)OCC(CC)CCCC (stereo unspecified) | -1.09% (inactive) | 
18 | Nc1ccc([N+](=O)[O-])cc1 | -11.4% (inactive) | 
19 | C=CC(=O)NCNC(=O)C=C | -6.84% (inactive) | 
20 | CCCCOC(=O)c1ccccc1C(=O)OCc1ccccc1 | 3.56% (inactive) | 
21 | O=[N+]([O-])c1cc([N+](=O)[O-])c2ccccc2c1 | -4.18% (inactive) | 
22 | O=C(O)COc1ccccc1 | 2.28% (inactive) | 
23 | COc1ccc(C(c2ccc(OC)cc2)C(Cl)(Cl)Cl)cc1 |  | inactive
24 | C1CCC(NC2CCCCC2)CC1 |  | inactive
25 | CCOCCOC(C)=O | 2.64% (inactive) | 
26 | Cc1cc(O)ccc1Cl | -10.6% (inactive) | 
